Source: PubChem BioAssay (Tox21)
“And” between values parts separate entries of the source, which are not always exact repeats. Equal entries are not always repeated. Records with an inconclusive call do not appear. The source holds several records for some structures; these can differ, active in one and inactive in another. The source made the active and inactive calls. Unless noted, the call rests on the fitted dose curve; in most records, active means well fitted curve in the direction sought with a large enough effect in the repeat runs; inconclusive means weak or mixed curves; inactive means no such curve, though single readings can be large; an effect the other way counts as inactive or inconclusive.

Legend:
[1] = qHTS assay to identify small molecule agonists of H2AX (AID 1224845; active means well fitted activation curve with a large enough effect in the signal ratio in the repeat runs, not every such curve was filed as active; the % refers to the signal ratio; further: potency means the concentration at half of the fitted maximal effect)
Outline: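 Wild-type CHO-K1 cells plated overnight, then exposed 3 hr at 37C to compounds at 15 concentrations (0.76% DMSO). Lysed, then HTRF anti-pH2AX(S139)-cryptate/anti-H2AX-d2 detection after 24 hr at room temperature; emissions 665 and 620 nm.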

[2] = qHTS assay to identify small molecule agonists of the hypoxia (HIF-1) signaling pathway (AID 1224846; active means well fitted activation curve with a large enough effect in the signal ratio in the repeat runs, not every such curve was filed as active; the % refers to the signal ratio)
Outline: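 Measured by blue/green FRET after loading CCF4-AM: beta-lactamase expressed from a hypoxia response element in ME-180 cells. Test agents were delivered in DMSO and left 17 hrs; cells had been plated 5 hrs earlier in low-serum (0.5% dialyzed FBS) medium.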

[3] = qHTS assay to identify small molecule agonists of H2AX - cell viability counter screen (AID 1224847; calls by dose curve; further: nearly all actives have a fitted effect of over 30% in size; further: potency means the concentration at half of the fitted maximal effect)
Outline: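 Compounds tested at 15 concentrations were incubated 3 hr at 37C with wild-type CHO-K1 cells; cellular ATP-based luminescence (CellTiter-Glo) indicated viability.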

[4] = qHTS assay to identify small molecule antagonists of the estrogen related receptor (ERR) signaling pathway from Tox21 library (AID 1224848); further: nearly all actives have a fitted effect of over 50% in size; further: potency means the concentration at half of the fitted maximal effect
Outline: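 Cells: ERR line, 2,000/well; 6 h preincubation 37 C/5% CO2. Cpd in DMSO via pin tool; 18 h, 37 C. ONE-Glo, 30 min RT, luminescence.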

[5] = qHTS assay to identify small molecule agonists of the estrogen related receptor (ERR) signaling pathway from Tox21 library (AID 1224849; calls by dose curve; further: nearly all actives have a fitted effect of over 15% in size); settings: ERR reporter cell line, ONE-Glo luciferase, 18 h
Outline: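 We plated ERR reporter cells, waited 6 h, added compounds in DMSO by pin tool and incubated them 18 h at 37 C. ONE-Glo was then added and luminescence read after 30 min.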

[6] = qHTS RealTime-Glo MT Cell Viability Assay in HepG2 cells - 24 hour (AID 1224867); further: nearly all actives have a fitted effect of over 50% in size; further: potency means the concentration at half of the fitted maximal effect
Outline: (§1)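 Compound treatment began 5 h after plating HepG2 cells (600/well) with NanoLuc luciferase and prosubstrate. Plates stayed at 37 C for 40 h; luminescence was captured at six time points, 0 h through 40 h.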

[7] = qHTS RealTime-Glo MT Cell Viability Assay in HEK293 cells - 32 hour (AID 1224868); further: nearly all actives have a fitted effect of over 50% in size; further: potency means the concentration at half of the fitted maximal effect
Outline: (§2)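 Quantitative high-throughput screen of the Tox21 10K library in HEK293: cells and RealTime-Glo reagents plated together, compound added at 5 h, luminescence monitored through 40 h at 37 C.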

[8] = A CellTox Green Cytotoxicity Assay to monitor cytotoxicity in HEK293 cells - 0 hour (AID 1224869); further: nearly all actives have a fitted effect of over 50% in size
Outline: (§3)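 Each value comes from one timepoint of a single continuous run in which HEK293 cells with CellTox Green were exposed to compound for up to 40 h at 37 C, dye fluorescence rising with cell death.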

[9] = qHTS RealTime-Glo MT Cell Viability Assay in HepG2 cells - 40 hour (AID 1224870); further: nearly all actives have a fitted effect of over 50% in size; further: potency means the concentration at half of the fitted maximal effect
Outline: (§4)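 HepG2 cells mixed with RealTime-Glo MT reagents (NanoLuc plus cell-permeant prosubstrate) were seeded at 600 cells/well, incubated 5 h at 37 C/5% CO2, then pinned with compounds in DMSO; nonlytic luminescence tracked viability during 40 h treatment.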

[10] = A CellTox Green Cytotoxicity Assay to monitor cytotoxicity in HEK293 cells - 40 hour (AID 1224871); further: nearly all actives have a fitted effect of over 45% in size; further: potency means the concentration at half of the fitted maximal effect
Outline: as §3

[11] = qHTS RealTime-Glo MT Cell Viability Assay in HEK293 cells - 16 hour (AID 1224872); further: nearly all actives have a fitted effect of over 50% in size; further: potency means the concentration at half of the fitted maximal effect
Outline: as §2

[12] = qHTS RealTime-Glo MT Cell Viability Assay in HepG2 cells - 8 hour (AID 1224873); further: nearly all actives have a fitted effect of over 55% in size; further: potency means the concentration at half of the fitted maximal effect
Outline: as §4

[13] = qHTS RealTime-Glo MT Cell Viability Assay in HEK293 cells - 40 hour (AID 1224874); settings: RealTime-Glo luminescence; max response: stronger effect = lower value; further: nearly all actives have a fitted effect of over 50% in size; further: potency means the concentration at half of the fitted maximal effect
Outline: (§5)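 qHTS format; HEK293 cells with NanoLuc/prosubstrate reagent, 37 C/5% CO2 for 5 h pre-dosing; compounds 23 nL in DMSO; luminescence at each time point reflects viable cells.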

[14] = A CellTox Green Cytotoxicity Assay to monitor cytotoxicity in HEK293 cells - 24 hour (AID 1224875); further: nearly all actives have a fitted effect of over 45% in size; further: potency means the concentration at half of the fitted maximal effect
Outline: as §3

[15] = A CellTox Green Cytotoxicity Assay to monitor cytotoxicity in HepG2 cells - 16 hour (AID 1224876); further: nearly all actives have a fitted effect of over 45% in size; further: potency means the concentration at half of the fitted maximal effect
Outline: (§6)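 Continuous culture of HepG2 cells with a membrane-impermeant DNA dye; rising fluorescence marks dead cells. Compound exposure lasted up to 40 h at 37 C, with reads every 8 h from 0 h.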

[16] = qHTS RealTime-Glo MT Cell Viability Assay in HepG2 cells - 32 hour (AID 1224877); further: nearly all actives have a fitted effect of over 55% in size; further: potency means the concentration at half of the fitted maximal effect
Outline: as §1

[17] = A CellTox Green Cytotoxicity Assay to monitor cytotoxicity in HepG2 cells - 24 hour (AID 1224878); further: nearly all actives have a fitted effect of over 45% in size; further: potency means the concentration at half of the fitted maximal effect
Outline: as §6

[18] = A CellTox Green Cytotoxicity Assay to monitor cytotoxicity in HepG2 cells - 40 hour (AID 1224879); further: nearly all actives have a fitted effect of over 40% in size; further: potency means the concentration at half of the fitted maximal effect
Outline: as §6

[19] = qHTS RealTime-Glo MT Cell Viability Assay in HEK293 cells - 0 hour (AID 1224880)
Outline: as §5

[20] = qHTS assay to identify small molecule agonists of the hypoxia (HIF-1) signaling pathway - cell viability counter screen (AID 1224844; calls by dose curve; further: nearly all actives have a fitted effect of over 50% in size; further: potency means the concentration at half of the fitted maximal effect)
Outline: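 Luminescent ATP content (CellTiter-Glo, 30 min, room temperature) served as the viability measure in HRE-bla ME-180 cells exposed to compounds for 17 hrs in low-serum medium (0.5% dialyzed FBS).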
On the % scale 0 is the no-effect control and ±100 the full control effect.

O=C(Cl)OCCOCCOC(=O)Cl
inactive: Potency [1] | outcome [2] | Potency [3] | Potency [4] | activity change, positive = activation ([5]; at 92.4 µM (top of the series)) 1.12% | Potency [6] | Potency [7] | Potency [8] | Potency [9] | Potency [10] | Potency [11] | Potency [12] | max response [13] 3.34% | Potency [14] | Potency [15] | Potency [16] | Potency [17] | Potency [18] | outcome [19]

[Cl-].[Cl-].[Hg+2]
active: Potency [20] 43.5 µM | Potency [1] 1.26 µM and 1.42 µM | Potency [3] 17.8 µM and 7.13 µM | Potency [6] 48.8 µM and 3.47 µM | Potency [9] 3.89 µM | Potency [10] 21.8 µM and 3.89 µM | Potency [12] 48.8 µM and 3.89 µM | Potency [13] 2.45 µM | Potency [14] 21.8 µM and 8.71 µM | Potency [15] 38.7 µM and 3.89 µM | Potency [16] 54.7 µM and 3.47 µM | Potency [17] 24.4 µM and 3.89 µM | Potency [18] 24.4 µM and 2.45 µM
inactive: Potency [8] | outcome [19]

C=CCc1ccc(OC(=O)Cc2ccccc2)c(OC)c1
inactive: Potency [20] | Potency [1] | outcome [2] | Potency [3] | Potency [8] | Potency [9] | Potency [10] | Potency [12] | Potency [14] | Potency [15] | Potency [16] | Potency [17] | outcome [19]

CCCCCCCCCCCC[N+](C)(C)CCOc1ccccc1
active: Potency [3] 89.8 µM and 49.2 µM | Potency [4] 19.3 µM and 21.1 µM | Potency [6] 21.9 µM and 9.52 µM | Potency [7] 7.76 µM and 9.52 µM | Potency [9] 19.5 µM and 6.01 µM | Potency [10] 19.5 µM and 23.9 µM | Potency [12] 55 µM and 23.9 µM | Potency [13] 6.92 µM and 9.52 µM | Potency [14] 17.4 µM and 23.9 µM | Potency [15] 24.6 µM and 19 µM | Potency [17] 15.5 µM and 8.49 µM
inactive: activity change, positive = activation ([5]; at 42.5 µM (top of the series)) -65.5% | activity change, positive = activation ([5]; at 92.4 µM (top of the series)) -76.3% | Potency [8] | outcome [19]
24.6 µM (active) and inactive: Potency [20]

O=P(OCC(Br)CBr)(OCC(Br)CBr)OCC(Br)CBr (stereo not drawn)
inactive: Potency [20] | Potency [1] | Potency [6] | Potency [9] | Potency [10] | Potency [12] | Potency [14] | Potency [15] | Potency [16] | Potency [17] | outcome [19]
active: Potency [7] 27.9 µM | Potency [11] 22.2 µM | Potency [13] 27.9 µM

CC(C)[C@@H](C(=O)O[C@@H](C#N)c1cccc(Oc2ccccc2)c1)c1ccc(Cl)cc1
49.7 µM (active) and inactive: Potency [12]
active: Potency [3] 16.2 µM
inactive: Potency [20] | Potency [1] | Potency [8] | Potency [9] | Potency [10] | Potency [14] | Potency [15] | Potency [16] | Potency [17] | outcome [19]

CCOC(=O)c1cncn1C(C)c1ccccc1 (stereo not drawn)
inactive: Potency [20] | Potency [1] | Potency [3] | Potency [4] | activity change, positive = activation ([5]; at 42.5 µM (top of the series)) -0.608% | Potency [6] | Potency [7] | Potency [8] | Potency [9] | Potency [10] | Potency [11] | Potency [12] | max response [13] 3.04% | Potency [14] | Potency [15] | Potency [16] | Potency [17] | Potency [18] | outcome [19]

COc1ccc2c(c1OC)C(=O)O[C@H]2[C@@H]1c2cc3c(cc2CCN1C)OCO3
inactive: Potency [20] | Potency [1] | Potency [3] | Potency [6] | Potency [7] | Potency [8] | Potency [9] | Potency [10] | Potency [11] | Potency [12] | max response [13] 4.68% | Potency [14] | Potency [15] | Potency [16] | Potency [17] | Potency [18] | outcome [19]

COc1ccc(C(=O)c2c(C)n(CCN3CCOCC3)c3ccccc23)cc1
inactive: Potency [20] | outcome [2] | Potency [3] | activity change, positive = activation ([5]; at 42.5 µM (top of the series)) -28.1% | Potency [6] | Potency [8] | Potency [9] | Potency [10] | Potency [11] | Potency [12] | Potency [14] | Potency [16] | outcome [19]

CCCC[N+]1(C)[C@@H]2CC(OC(=O)[C@H](CO)c3ccccc3)C[C@H]1[C@@H]1O[C@@H]12 (stereo partly drawn)
inactive: Potency [20] | Potency [1] | Potency [3] | Potency [6] | Potency [7] | Potency [8] | Potency [9] | Potency [10] | Potency [11] | Potency [12] | max response [13] 2.06% | Potency [14] | Potency [15] | Potency [16] | Potency [17] | Potency [18] | outcome [19]

Nc1ccc2c(c1)Cc1ccccc1-2
inactive: Potency [20] | outcome [2] | Potency [3] | Potency [4] | Potency [6] | Potency [8] | Potency [9] | Potency [10] | Potency [12] | Potency [14] | Potency [15] | Potency [16] | Potency [17] | outcome [19]
active: activity change, positive = activation ([5]; at 92.4 µM (top of the series)) -8.59%

CCC(C)(C)c1ccc(O)c(C(C)(C)CC)c1
48.5 µM (active) and inactive: Potency [7]
inactive: activity change, positive = activation ([5]; at 92.4 µM (top of the series)) -59% and -10.3% | Potency [8] | Potency [9] | max response [13] -21.8% | Potency [16] | outcome [19]
active: Potency [20] 19.3 µM and 24.5 µM | Potency [1] 56 µM and 35.7 µM | Potency [3] 88.8 µM and 40.1 µM | Potency [10] 43.2 µM and 15.5 µM | Potency [11] 43.2 µM | Potency [13] 43.2 µM | Potency [14] 43.2 µM and 17.4 µM | Potency [15] 24.3 µM | Potency [17] 34.3 µM | Potency [18] 38.5 µM
60.4 µM (active) and inactive: Potency [4]
